The values that follow come from PubChem BioAssay.

Assay [1] in a line: compound effects on lung adenocarcinoma cell viability – A549, calcein-AM fluorescence, 48 h, basal, profiling panel (AID 1162). Further: test concentration not given here. The settings on record: higher = more signal.
The nature of assay [2]: compound effects on differentiated 3T3-L1 adipocyte viability – cell-based, 3T3-L1 adipocytes, calcein-AM fluorescence, 48 h, basal, profiling panel (AID 1163). Further: test concentration not given here. The following applies: 3T3-L1 adipocytes viability, higher = more signal.
A short description of assay [3]: compound effects on hepatocellular carcinoma cell viability – HepG2, calcein-AM fluorescence, 48 h, basal, profiling panel (AID 1164). Further: test concentration not given here. The settings on record: higher = more signal.
A short description of assay [4]: compound effects on multiple myeloma cell viability – MM1S, calcein-AM fluorescence, 48 h, basal, profiling panel (AID 1165).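 Further: viability of MM1S multiple myeloma cells under basal unstimulated conditions; test concentration not given here.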 The settings on record: higher = more signal.
A short description of assay [5]: calcein-AM signal in unstimulated myeloma cells – cell-based, calcein-AM fluorescence, 48 h, PK04 Diversity Set, profiling panel (AID 1166).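 Further: cells grown under basal conditions without added stimulus; test concentration not given here.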 The following applies: RPMI8226 myeloma viability, higher = more signal.
Assay [6] can be described thus: JC-1 mitochondrial signal, unstimulated HepG2 cells – cell-based, JC-1 fluorescence, 24 h, 100 nL compound, profiling panel (AID 1167). Further: test concentration not given here. The settings on record: HepG2 mitochondrial potential, higher = more signal.
A short description of assay [7]: JC-1 mitochondrial signal, unstimulated adipocytes – cell-based, JC-1 fluorescence, 3T3-L1 adipocytes, 24 h, 100 nL compound, profiling panel (AID 1168). Further: test concentration not given here. The settings on record: JC-1 mitochondrial fluorescence, higher = more signal, called active from +8 up or from −8 down.
Assay [8] can be described thus: JC-1 mitochondrial signal, unstimulated myeloma cells – cell-based, JC-1 fluorescence, RPMI8226, 24 h, 100 nL compound, profiling panel (AID 1169). Further: test concentration not given here. The settings on record: JC-1 mitochondrial potential fluorescence, higher = more signal.
A short description of assay [9]: JC-1 mitochondrial signal, unstimulated MM1S myeloma – cell-based, JC-1 fluorescence, 24 h, 100 nL compound, profiling panel (AID 1170). Further: test concentration not given here. The settings on record: MM1S mitochondrial potential, higher = more signal.
Assay [10] is described as follows: resazurin metabolic signal in A549 cells – cell-based, resazurin fluorescence, 24 h, PK04 Diversity Set, profiling panel (AID 1171). Further: test concentration not given here. The settings on record: A549 viability, higher = more signal, called active from +8 up or from −8 down. (In general: Resazurin is reduced to fluorescent resorufin, in cell work by metabolically active cells.)
Assay [11] is described as follows: resazurin metabolic signal in HepG2 cells – cell-based, resazurin fluorescence, 24 h, PK04 Diversity Set, profiling panel (AID 1172). Further: test concentration not given here. The settings on record: HepG2 viability, higher = more signal.
Assay [12] is described as follows: budding yeast growth changes without added modifier – OD600, strain BY4716, 24 h, basal condition, primary screen (AID 1173). The following applies: S. cerevisiae BY4716 growth, OD600, 24 h; higher = more signal, called active from +8 up or from −8 down.
The nature of assay [13]: viability profiling in MM1S myeloma cells – cell-based, resazurin fluorescence, basal, 24 h, PK04 Diversity Set, profiling panel (AID 1174). Further: test concentration not given here. The settings on record: higher = more signal, called active from +8 up or from −8 down.
Assay [14] deals with Dihydroorotate dehydrogenase (quinone), mitochondrial (Plasmodium falciparum (isolate 3D7)) (UniProt Q08210). Put plainly: inhibition of P. falciparum DHODH – biochemical, C-terminal His tag, absorbance 600 nm, primary screen (AID 1175).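 Further: recombinant parasite enzyme with a five histidine tag at its C terminus; test concentration not given here.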 The settings on record: PfDHODH enzyme, DCIP absorbance 600 nm; higher = more signal, called active from +8 up or from −8 down.
Assay [15] in a line: inhibition of PAO1 biofilm formation – strain PAO1, LB-PBS medium, absorbance 600 nm, primary screen (AID 1176). Further: test concentration not given here. The following applies: P. aeruginosa PAO1 growth/biofilm, A600, 12 h; higher = more signal.
A short description of assay [16]: growth modulation of vineyard yeast isolate – strain RM11-1a, OD600, basal, 24 h, primary screen (AID 1177).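 Further: cultures grown under basal conditions with no added stressor; test concentration not given here.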 The following applies: S. cerevisiae RM11-1a growth, OD600, 24 h; higher = more signal, called active from +8 up or from −8 down.
Assay [17] in a line: growth of efflux-deficient E. coli DRC39 – strain DRC39, OD650, 24 h, E. coli filamentation inducers, primary screen (AID 1178).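 Further: growth measured as culture turbidity by optical density at 650 nm; test concentration not given here.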 The following applies: E. coli DRC39 acrAB, higher = more signal, called active from +8 up or from −8 down.
The nature of assay [18]: growth of efflux-deficient E. coli DRC39 – strain DRC39, OD650, 48 h, E. coli filamentation inducers, primary screen (AID 1179).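 Further: screen aims at cell division blockers that make cells filament.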 The following applies: E. coli DRC39 delta-acrAB growth, higher = more signal, called active from +8 up or from −8 down.
Assay [19] can be described thus: viability profiling in RPMI8226 myeloma cells – cell-based, resazurin fluorescence, basal, 24 h, PK04 Diversity Set, profiling panel (AID 1180).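 Further: RPMI8826 multiple myeloma cell line at 5000 cells per well; test concentration not given here.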 The following applies: higher = more signal.
Assay [20] deals with E3 ubiquitin-protein ligase XIAP (Homo sapiens) (UniProt P98170). The assay can be described thus: small molecules binding XIAP protein – biophysical, small-molecule microarray, fluorescence 635 nm, primary screen (AID 1181).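 Further: score merges 667 nm emission and signal to noise over triplicate slides.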 The following applies: higher = more signal.

Activity calls are given as the source filed them. Unless noted, how the calls were made is not given here.

E3 ubiquitin-protein ligase XIAP (Homo sapiens), sequence (P98170 whole entry, looked up): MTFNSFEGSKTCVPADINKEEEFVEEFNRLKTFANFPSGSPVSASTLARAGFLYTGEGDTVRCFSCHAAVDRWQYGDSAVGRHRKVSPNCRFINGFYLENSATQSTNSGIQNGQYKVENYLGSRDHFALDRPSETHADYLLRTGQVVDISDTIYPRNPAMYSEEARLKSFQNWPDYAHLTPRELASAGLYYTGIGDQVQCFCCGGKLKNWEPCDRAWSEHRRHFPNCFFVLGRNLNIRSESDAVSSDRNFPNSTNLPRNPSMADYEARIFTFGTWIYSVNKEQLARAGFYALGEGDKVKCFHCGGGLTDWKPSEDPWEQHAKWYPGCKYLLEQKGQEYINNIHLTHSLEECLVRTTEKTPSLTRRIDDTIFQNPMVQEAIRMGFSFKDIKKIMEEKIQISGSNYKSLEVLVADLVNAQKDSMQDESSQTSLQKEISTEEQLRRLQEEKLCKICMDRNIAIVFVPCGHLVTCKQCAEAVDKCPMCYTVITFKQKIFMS
Dihydroorotate dehydrogenase (quinone), mitochondrial (Plasmodium falciparum (isolate 3D7)), sequence (Q08210 whole entry, looked up): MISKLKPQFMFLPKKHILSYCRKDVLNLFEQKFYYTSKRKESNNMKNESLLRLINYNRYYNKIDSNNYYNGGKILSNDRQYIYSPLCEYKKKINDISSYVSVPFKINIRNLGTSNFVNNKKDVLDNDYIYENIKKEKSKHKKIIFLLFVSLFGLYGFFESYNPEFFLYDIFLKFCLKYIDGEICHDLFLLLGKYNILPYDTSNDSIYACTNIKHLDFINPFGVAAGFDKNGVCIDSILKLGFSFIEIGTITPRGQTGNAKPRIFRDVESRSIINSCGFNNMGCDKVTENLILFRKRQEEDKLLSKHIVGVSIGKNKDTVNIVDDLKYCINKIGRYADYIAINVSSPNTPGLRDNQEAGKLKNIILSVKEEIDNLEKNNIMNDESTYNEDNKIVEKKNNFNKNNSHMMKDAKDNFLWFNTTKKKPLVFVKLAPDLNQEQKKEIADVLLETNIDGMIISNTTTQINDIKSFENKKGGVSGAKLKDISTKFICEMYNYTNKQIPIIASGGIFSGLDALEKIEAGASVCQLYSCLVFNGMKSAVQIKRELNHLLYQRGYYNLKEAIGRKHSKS

For `CC(CCN1CCCCc2nc(C)c(C)cc21)=NOC[C@@H](O)[C@H]1O[C@@H]2OC(C)(C)O[C@@H]2[C@H]1O`, the z-score in assay [1] is -0.638; in [2] it was -0.566; in assay [3] it was -1.33; in assay [4], -0.22; in [5], -0.177; in assay [6], -0.536. Further, the z-score is -1.31 (inactive) in assay [7]; -0.0542 in assay [8]; -0.477 in assay [9]; 0.0214 (inactive) in assay [10]; -0.825 in [11]; -0.546 (inactive) in assay [12]. Moreover, the z-score in assay [13] is -1.03 (inactive); in assay [15], 0.335 (inactive); in assay [16], -0.382 (inactive); in assay [17], 0.78 (inactive); in [18], -0.887 (inactive); in assay [19], -0.216. Moreover, the composite z-score was -0.183 (inactive) in [14] and -0.0323 in [20].

With `CCCCOC(OCCCC)C(O)CSc1ccc2ccccc2c1` (stereo not given), the z-score is -1.28 in [1]; -0.809 in assay [2]; 0.0428 in [3]; -2.77 in assay [4]; -1.04 in assay [5]; -0.36 in assay [6]. Besides, the z-score was -0.239 (inactive) in assay [7]; 0.591 in [8]; -0.285 in assay [9]; -0.911 (inactive) in assay [10]; -0.879 in assay [11]; -2.07 (inactive) in assay [12]. Further, the z-score is -1.99 (inactive) in assay [13]; 0.344 (inactive) in assay [15]; 0.363 (inactive) in assay [16]; 0.872 (inactive) in assay [17]; 1.01 (inactive) in assay [18]; -1.37 in [19]. Further, the composite z-score in [14] was -0.161 (inactive); in assay [20], 0.0506.

For the molecule `COCC#Cc1ccc([C@@H]2N[C@H](C(=O)O)CC[C@H]2C)cc1`, the z-score in assay [1] is 0.681; in [2], -0.269; in [3], 0.654; in [4], 0.391; in assay [5], 1.14; in [6], 0.816. Also, the z-score in assay [7] was 0.727 (inactive); in [8], -0.859; in assay [9], 0.839; in [10], -0.488 (inactive); in assay [11], -0.041; in assay [12], -1.71 (inactive). Moreover, the z-score in assay [13] was 0.525 (inactive); in assay [15], 0.143 (inactive); in assay [16] it was -2.45 (inactive); in assay [17] it was 0.966 (inactive); in [18], -0.94 (inactive); in assay [19], -0.293. Besides, the composite z-score was -1.53 (inactive) in assay [14] and -0.416 in [20].

In the case of `CCOC(=O)[C@H](CC(C)C)NC(=O)CCC1CC(OC(=O)NCc2ccc3c(c2)OCO3)CC2(CCCC(COC(=O)NCCc3ccccc3OC)O2)O1` (stereo not given in full), the z-score is -0.47 in [1]; -0.837 in assay [2]; 0.0138 in assay [3]; -1.32 in assay [4]; -0.312 in [5]; -0.828 in assay [6]. The z-score in assay [7] was -0.104 (inactive); in assay [8] it was -0.282; in [9], -0.501; in [10], 1.06 (inactive); in assay [11] it was 0.686; in assay [12], 0.594 (inactive). Further, the z-score was -0.0143 (inactive) in [13]; 0.614 (inactive) in assay [15]; -0.173 (inactive) in assay [16]; -0.163 (inactive) in assay [17]; -1.02 (inactive) in assay [18]; 0.512 in [19]. The composite z-score in assay [14] was -0.445 (inactive); in [20] it was -0.102.
